Measurements taken from PubChem BioAssay AID624330 (Southern Research Specialized Biocontainment Screening …, 2012).
The campaign covered roughly 340,000 compounds. About 2,100 (0.62%) were called active.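 Rule for the calls: active = first-screen hits whose inhibition reached a set limit at any dose in the follow-up dose series; inconclusive = inhibition above the set first-screen limit but never retested; inactive = the rest.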 A selection follows. Results with a measured potency or affinity are listed apart.

molecular target: Rac GTPase-activating protein 1 (Homo sapiens) (UniProt Q9H0H5); test: blockers of MgcRacGAP-driven Rac1 GTP hydrolysis – biochemical, ADP Hunter fluorescence, primary and confirmatory, confirmation (AID 624330); settings: MgcRacGAP-stimulated Rac1 GTP hydrolysis, at 30 µM, active compounds read high, GST-tagged Rac1 F28L mutant substrate;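 note: fluorescence reports GDP produced by GAP-driven GTP hydrolysis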
Sequence (Q9H0H5 whole entry, looked up): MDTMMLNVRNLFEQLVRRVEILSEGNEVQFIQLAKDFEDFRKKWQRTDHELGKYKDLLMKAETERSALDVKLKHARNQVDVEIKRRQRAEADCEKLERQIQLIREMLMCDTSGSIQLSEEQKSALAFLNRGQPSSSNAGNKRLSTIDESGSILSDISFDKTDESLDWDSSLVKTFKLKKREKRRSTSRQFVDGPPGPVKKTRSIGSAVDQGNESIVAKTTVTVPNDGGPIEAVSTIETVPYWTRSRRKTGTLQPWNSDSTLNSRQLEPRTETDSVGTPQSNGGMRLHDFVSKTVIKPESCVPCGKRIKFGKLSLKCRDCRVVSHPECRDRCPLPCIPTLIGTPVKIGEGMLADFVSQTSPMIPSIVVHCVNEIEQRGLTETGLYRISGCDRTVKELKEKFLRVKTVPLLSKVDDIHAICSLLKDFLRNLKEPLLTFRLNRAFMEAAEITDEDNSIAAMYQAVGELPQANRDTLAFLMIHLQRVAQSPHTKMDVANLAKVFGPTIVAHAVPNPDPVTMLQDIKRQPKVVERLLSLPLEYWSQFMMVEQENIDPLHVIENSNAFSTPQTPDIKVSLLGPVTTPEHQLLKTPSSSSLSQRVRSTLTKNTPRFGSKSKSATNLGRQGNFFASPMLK

inhibition, inactive:
COc1ccc(C(=O)C2CCCN(C(=O)CCC3=NNC(=O)CC3)C2)c(C)c1 (stereo not drawn) -12.3%
O=C1CCC(C(=O)N2CCCC(Nc3ccc(F)cc3)C2)=NN1 (stereo not drawn) 13.7%
Cc1ccc(NC2CCCN(C(=O)CCC3=NNC(=O)CC3)C2)cc1C (stereo not drawn) 11.1%
COc1ccc(N2CCN(C(=O)C3=NNC(=O)CC3)CC2)cc1 4.93%
O=C(O)c1ccc(S(=O)(=O)N(Cc2ccc(F)cc2)C2CCCCC2)cc1 7.41%
O=C(Nc1ccc(N2CCOCC2)nc1)c1ccc(F)cc1 3.12%
COc1ccc2cc(/C=N/NC(=O)c3c(Cl)cnn3C)c(Cl)nc2c1 3.85%
Clc1ccc(/C=N/Nc2ncnc3nc[nH]c23)cc1 19.8%
Cc1ccc(/C=N/Nc2ncnc3nc[nH]c23)cc1 11.9%
Cc1ccc(CCNc2ncnc(Cl)c2N)cc1 6.24%
Nc1c(Cl)ncnc1N/N=C/c1cccnc1 -0.02%
COc1cccc(/C=N/Nc2ncnc(Cl)c2N)c1O 7.43%
COc1ccc(/C=N/Nc2ncnc(Cl)c2N)cc1OC 9.22%
Nc1c(Cl)ncnc1N/N=C/c1cccc(O)c1 -2.65%
Nc1c(Cl)ncnc1NCCO 12.3%
CC1CCc2cc(F)ccc2N1C(=O)CN1C(=O)c2ccccc2C1=O (stereo not drawn) 7.46%
FC(F)(F)c1ccncc1-c1nnc(C2CCCCC2)o1 12.4%
CCCC(c1nnnn1Cc1ccc(OC)cc1)N1CCC(C(N)=O)CC1 (stereo not drawn) 3.71%
CC12CC(NC(=O)N1c1cccc(C(=O)N3CCN(c4ccccc4F)CC3)c1)c1ccccc1O2 (stereo not drawn) 4.9%
COC(=O)c1ccc(/C=N/NC(=O)C2CC(=O)N(c3ccc(OC)cc3)C2)cc1 (stereo not drawn) -2.9%
CN(CC(=O)Nc1ccccc1C(F)(F)F)C(=O)CN1C(=O)C2CCCCC2C1=O (stereo not drawn) 8.57%
COc1cccc2sc3cc(NCc4ccc5c(c4)OCO5)ccc3c(=O)c12 3.16%
CCN(CC)C(=O)C1=C(C)N(Cc2ccc(F)cc2)C(=O)C(CC(=O)NCc2ccco2)C1 (stereo not drawn) 13.8%
CCn1cnc2cc(NCc3ccc(Cl)cc3)ccc21 20%
CCn1cnc2cc(NCc3ccc(C)cc3)ccc21 25.6%
COc1cc(NC(=S)N2CCCCC2C)cc(OC)c1OC (stereo not drawn) 12.9%
CC(C)(C#CC(O)(c1ccccc1)c1ccccc1)N1CCCC1 11.3%
C[C@H]1CN(S(=O)C(C)(C)C)[C@@H](CCO)/C1=C\CCO (stereo partly drawn) 5.48%
C=CCNC(=O)CC(=O)N/N=C/c1ccccc1F -1.62%
Cc1cccc(N2CC(C(=O)Nc3cccc(S(=O)(=O)N4CCCCC4)c3)CC2=O)c1C (stereo not drawn) 5.62%
CCOc1ccccc1OCCCOc1ccc(C)cc1Cl 12%
CNc1nc2c(c(=O)n(C)c(=O)n2C)n1Cc1ccccc1 -6.26%
CCCCn1c(Cl)nc2c1c(=O)n(C)c(=O)n2C 9.62%
CCCCn1c(C)nc2c(=O)n(C)c(=O)[nH]c21 4.63%
CCOC(=O)c1nc2c(=O)n(C)c(=O)n(C)c2n(C)c1=O 0.79%
CCn1c(=O)n(C)c2c(=O)n(C)c(=O)n(C)c21 -0.22%
Cn1c(=O)c2nc(SCc3ccccc3)n(C)c2n(C)c1=O 6.08%
CCCn1nc(C(=O)NNC(=O)CCCOc2ccc(OC)cc2)c2ccccc2c1=O 1.29%
Cc1nc(N2CCCCC2)c2sc(=S)n(C)c2n1 5.47%
CCOc1ccc(C(=O)NCCc2ccc3c(c2)OCCO3)cc1 6.99%
O=C(Nc1cc(C(F)(F)F)ccc1N1CCOCC1)c1ccc(F)cc1 9.9%
CS(=O)(=O)c1nc(S(=O)(=O)c2ccc(Cl)cc2)c(N2CCCCC2)s1 5.12%
COCCCNC(=O)C1CCC(CNS(=O)(=O)c2ccc(Cl)cc2)CC1 (stereo not drawn) -9.18%
O=C(COc1ccc2c3c(c(=O)oc2c1)CCC3)NCCCN1CCCC1=O 9.27%
CC(C)=CCC/C(C)=C/CNC(=O)CC1C[C@H](C(=O)N2CCOCC2)[C@@]2(C)c3[nH]c4ccccc4c3CCN2C1=O (stereo partly drawn) 7.27%
COc1ccc(-c2ccccc2[C@H]2[C@@H]3C=CC[C@@H](C)[C@@H]3C(=O)N2Cc2ccccc2)cc1 5.83%
C/C(=N\Nc1nc(-c2cc(C)ccc2C)cs1)c1cc2ccccc2oc1=O 6.23%
O=C(c1cc(Cl)ccc1F)N1CCCC(Nc2ccc3c(c2)OCCO3)C1 (stereo not drawn) 30.3%
Cc1ccc(NC2CCCN(C(=O)c3ccccc3N3CCOCC3)C2)cc1C (stereo not drawn) 0.36%
COc1ccc(C(=O)C2CCCN(C(=O)c3ccc(CSC)o3)C2)cc1F (stereo not drawn) 5.42%
Cc1cc(C)c(C(=O)N2CCCC(Nc3ccc(F)cc3)C2)o1 (stereo not drawn) 1.75%
COC(=O)c1cccc(C(=O)N2CCCC(Nc3ccc4c(c3)OCCO4)C2)c1 (stereo not drawn) 29.2%
CSCc1ccc(C(=O)N2CCCC(Nc3ccc(F)cc3)C2)o1 (stereo not drawn) 7.33%
O=C(c1ccccc1N1CCOCC1)N1CCCC(Nc2ccc(F)cc2)C1 (stereo not drawn) 9.71%
Cc1cc(C)c(C(=O)N2CCCC(Nc3ccc(C)c(C)c3)C2)o1 (stereo not drawn) -18%
O=S(=O)(c1ccccc1)c1nc(-c2ccccc2)oc1N1CCOCC1 6.03%
Cc1nnc(SCc2ccccc2)n1N -3.52%
O=C(O)c1ccc(/C=N/O)cc1 1.83%
CC(C)(C)NC(=O)C(c1ccccc1)N(C(=O)CNC(=O)c1cccs1)c1cccnc1 (stereo not drawn) 4.59%
COc1ccc(C=O)cc1Cn1c(=O)n(CCC(=O)NCc2ccco2)c(=O)c2sccc21 8.39%
Cc1cccc(C(=O)Nc2cccc(C(=O)N/N=C/c3cccc(C)n3)c2)c1 13.9%
CSc1cc(SC)ncn1 1.8%
CC(C)(CN1CCOCC1)NS(=O)(=O)c1ccccc1 1.36%
CCN(CC(=O)Nc1cccc(F)c1)Cc1nc2ccccc2c(=O)[nH]1 -2.26%
CN(C)C(/C=C/Nc1ccc(C#N)cc1)=C(C#N)C#N 4.16%
Cc1ccc(C2=CSC3=NCCN23)cc1 11.6%
CC1=CC(C)(C)N(C(=O)CNC2CCCCC2)c2cc(C)ccc21 30.1%
CC1=CC(C)(C)N(C(=O)CCl)c2cc(C)ccc21 2.46%
CCOc1ccccc1C(C(=O)NC1CCCC1)N(C(=O)c1csnn1)C1CC1 (stereo not drawn) 6.21%
CC(c1nnc(SCC(=O)NC(=O)NCc2ccco2)n1-c1ccc(Cl)cc1)N(C)C (stereo not drawn) 4.03%
CCC(=Cc1ccccc1O)c1ccncc1 2.41%
CC/C(=C\c1ccc(Cl)cc1)c1ccncc1 5.22%
CCOC(=O)C(NC(C)=O)C(=O)Nc1ccc(C(C)(C)C)cc1 (stereo not drawn) 15.1%
C[C@H](CO)N1C[C@H](C)[C@@H](CN(C)S(=O)(=O)c2ccc(F)cc2)Oc2ccc(NC(=O)NC3CCCCC3)cc2C1=O 6.3%
CC(C)(Oc1ccc(Cl)cc1)C(=O)N(Cc1ccccc1)c1ccccn1 1.14%
Cc1ccc2sc(NNC(=O)c3cc(=O)c4ccccc4o3)nc2c1C 24.2%
Cc1cc(C)c2nc(NNC(=O)c3cc(=O)c4ccccc4o3)sc2c1 10.6%
Cc1ccc(C)c(OCCCN2CCCC2)c1 19.9%
Cc1cc(C)c(OCCCCN2CCNCC2)c(C)c1 8.89%
Clc1ccc(OCCCN2CCCC2)cc1Cl -13.7%
Cc1ccc(C(C)C)c(OCCCCCN2CCOCC2)c1 7.81%
Cc1cc(OCCCN2CCCC2)ccc1Cl 7.71%
Cc1ccc(C)c(OCCCN2CCNCC2)c1 7.95%
Cc1ccc(C)c(OCCCCN2CCNCC2)c1C 4.36%
Cc1ccc(OCCCCN2CCCCC2)c(Br)c1 6.79%
Cc1cc(C)n2c(SCC(=O)Nc3ccccc3C#N)nnc2n1 2.29%
COc1ccc(CCN2CCCn3c2nc2c3c(=O)[nH]c(=O)n2C)cc1OC 6.67%
CCC1(NC(C)=O)CC2CC1CC2NC(C)=O (stereo not drawn) 1.95%
CCCC(C)NC(=O)COC(=O)c1ccccc1SCC(=O)NC(C)CCC (stereo not drawn) 2.85%
Cc1ccc(P(=O)(O)c2ccc(C)cc2)cc1 8.6%
Cc1ccc(OCCCCN2CCCCC2)c(C)c1 2.28%
Cc1ccccc1OCCOCCN1CCCCCC1 -5.57%
Cc1ccc(OCCN2CCCCCC2)c(C)c1 10.9%
Cc1ccccc1OCCCN1CCCC1 26.5%
CC1CCCN(C(=O)C2CCN(Cc3ccc4c(c3)OCO4)CC2)C1 (stereo not drawn) 5.33%
COc1ccc(C(=O)Nc2c(C(C)(C)C)nn(C)c2C(C)(C)C)cc1 10.2%
CCOC(=O)C1CCN(S(=O)(=O)c2ccc(Cl)cc2)CC1 4.24%
Cc1sc2nc(CSc3ccccc3)nc(N3CCN(C)CC3)c2c1C 7.15%
CCOC(=O)c1sc2nc(CSc3ccccc3)nc(N3CCC(C(N)=O)CC3)c2c1C -5.99%
CC/C(=N\O)c1ccc(OC)c(OC)c1 8.04%
COc1cc(C(=O)OCCN2CCCCC2)ccc1O 21.2%
C=CCOc1ccc(/C(CC)=N/O)cc1OC 3.46%
COc1cc(C(=O)C(=O)c2ccc(O)c(OC)c2)ccc1O 13.4%
